Assay results from PubChem BioAssay AID463218 (Sanford-Burnham Center for Chemical Genomics, 2010).
Screen size: about 4,400 compounds; about 3,700 (84%) were called active.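 Rule for the calls: active = inhibition above about 39% in either of two replicate wells at 20 µM (limit read from the data); inactive = the rest.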 The set was probably picked from earlier hits. A selection follows.

Assay: growth inhibition of tim23-1 ts yeast, retest – luminescence, single concentration, confirmation (AID 463218);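 note: temperature-sensitive tim23-1 mutant grown at 25 °C; 0% = DMSO wells with yeast and 100% = medium wells without yeast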
Conditions: S. cerevisiae tim23-1 growth, BacTiter-Glo luminescence, 24 h; at 20 µM; active compounds read high

Compound	inhibition
O=C1C(=O)N(CC2COc3ccccc3O2)c2ccccc21 (stereo not given)	46.6% (active)
Cc1ccccc1C(=O)NC(=S)NC1CC1	12.2% (inactive)
COc1ccc2c(c1)C(=C(C#N)C#N)C(=O)N2CCc1ccccc1	-89.4% (inactive)
O=c1nc2s/c(=C\c3ccco3)c(=O)n2nc1Cc1ccccc1	-20.4% (inactive)
C[C@@H]1C(c2ccc(F)cc2)=NN(c2ccc(Br)cc2)[C@H]1C(=O)N1CCOC1=O	44.6% (active)
CCn1c2ccccc2c2cc(NC(=S)N3CCOCC3)ccc21	31.6% (inactive)
Oc1ccc(Br)cc1/C=N/Nc1ccccn1	65.5% (active)
Cc1ccoc1C(=O)Nc1cccc(Oc2ccccc2)c1	75.2% (active)
Oc1ccccc1-c1cc(-c2ccc(Cl)cc2)n[nH]1	-21.6% (inactive)
CCCc1[nH]nc2c1C(c1ccc(Br)s1)C(C#N)=C(N)O2 (stereo not given)	73.6% (active)
O=C(Nc1nc(-c2ccco2)c(-c2ccco2)s1)c1ccco1	77.3% (active)
Cc1ccc2c(c1)c1ncnc(N3CCc4ccccc4C3)c1n2C	45.2% (active)
COc1cc(Br)cc(/C=N/c2ncn[nH]2)c1O	85.5% (active)
Cn1nc(C(F)(F)F)c2cc(NC(=O)OCC(C)(C)C)sc21	41.3% (active)
O=C1CC(Sc2ncn[nH]2)C(=O)N1c1ccccc1 (stereo not given)	37.8% (inactive)
Cc1cccc(NC(=S)Nc2ccc(Cl)c(Cl)c2)c1	63.8% (active)
Cc1[nH]n(C(N)=S)c(=O)c1N=Nc1ccc(Cl)cc1Cl	70% (active)
COc1ccc(Oc2cn[nH]c2-c2ccc(OC)cc2O)cc1	59.6% (active)
O=C(Oc1ccc([N+](=O)[O-])cc1)c1ccc2ccccc2n1	70.7% (active)
Cc1ccc(C(=O)OC2=CC(=O)CC(C)(C)C2)cc1	38% (active)
O=C(Nc1ccc2oc(-c3ccccc3F)nc2c1)c1ccco1	82.7% (active)
Cc1ccc(N=Cc2c(O)cc(C)oc2=O)c(C)c1	12.4% (inactive)

Compound	inhibition
N#C/C(=C\c1cccnc1)C(=O)Nc1ccc(SC(F)F)cc1	65.7% (active)
COc1ccc(C(=O)NC(=S)NC2CCCCC2)cc1	59.2% (active)
COc1ccc(C(=O)NCC(=O)N/N=C/c2ccc([N+](=O)[O-])o2)cc1OC	75.6% (active)
CC(=O)Oc1ccc(N(C(C)=O)S(=O)(=O)c2ccc3ccccc3c2)cc1Br	52.9% (active)
COCCNC(=O)/C(C#N)=C/c1cccc(OCc2ccccc2)c1	67% (active)
C=C1CCC(N(O)c2cc(C)on2)C(=C)CCC2C1CC2(C)C (stereo not given)	44.8% (active)
N#C/C(=C\c1ccccc1C(F)(F)F)C(=O)Nc1ccccc1F	71.7% (active)
CC1(C)C2CCC1(C)C(OC(=O)c1ccc(O)cc1)C2 (stereo not given)	58% (active)
O=C(Nc1nnc(SCc2c(Cl)cccc2Cl)s1)C1CCCO1 (stereo not given)	49.7% (active)
CCC(=O)Nc1nc(C)c(C(=O)Nc2cccc(Cl)c2)s1	75.2% (active)
CCC1=NN(C(=O)Cc2ccc([N+](=O)[O-])cc2)C(O)(c2ccc(Br)cc2)C1 (stereo not given)	45.7% (active)
O=C(c1cc(-c2cccc(O)c2)on1)N1CCc2ccccc2C1	48.2% (active)
Fc1ccccc1-c1cc2cc3c(cc2cn1)OCO3	59% (active)
CCN1/C(=C\c2ccc3ccccc3[n+]2CC)Sc2cc(C)ccc21	64.8% (active)
CCCCCCc1ccc(O)cc1O	45.3% (active)
Cc1onc(NC(=O)c2ccc([N+](=O)[O-])o2)c1Br	50.6% (active)
CC(C)NC(=O)/C(C#N)=C\c1ccc(N(C)C)c(Br)c1	62.2% (active)
Cc1[nH][nH]c(=O)c1C(c1ccc(-c2ccc(Cl)cc2)o1)c1c(C)[nH][nH]c1=O	62.4% (active)
COc1ccc(/C=C2/C(=O)N(c3ccccc3)N=C2C)c(OC)c1	49.5% (active)
Oc1c(CN2CCN(c3ccc(F)cc3)CC2)cc(Cl)c2cccnc12	54.9% (active)
N/C(=N\OC(=O)CC1CCCCC1)c1ccccc1	53.1% (active)
Cc1ccc(C2CC(=O)NC(SCC(=O)OCc3ccccc3)=C2C#N)o1 (stereo not given)	53.8% (active)

Compound	inhibition
CCCC(=O)N1CCN(c2nnc(-c3ccc(C)cc3)c3ccccc23)CC1	16% (inactive)
O=C(Cc1c(F)cccc1Cl)Nc1ncc([N+](=O)[O-])s1	71.3% (active)
CC[C@]1(C(=O)OC)[C@H]2C(=O)N(Cc3ccccc3)C(=O)[C@H]2[C@H]2CN=C(SCc3ccc(Cl)cc3)N21	31.4% (inactive)
Clc1ccc(C2CC(c3cccs3)n3ncnc3N2)cc1Cl (stereo not given)	40.9% (active)
O=C(N/N=C\c1cc(Br)c(Br)o1)C1COc2ccccc2O1 (stereo not given)	31% (inactive)
CCCc1nc2c(c(=O)c3ccccc3n2C)c(=O)n1C1CCCCCC1	58.9% (active)
c1ccc(-c2nc(NCc3ccco3)c3ccccc3n2)cc1	64.7% (active)
COc1ccccc1-c1n[nH]c2c1[C@H](C)CC[C@H]2C(C)C	61.8% (active)
COC(=O)N/N=C/c1ccc(-c2ccc(Cl)c(Cl)c2)o1	43.3% (active)
CCSC1=C(C#N)C(=O)n2c1cc1c2CCCC1	56.1% (active)
COC(=O)c1c(NC(=O)COc2ccc(Cl)cc2Cl)sc2c1CC(C)(C)NC2(C)C	63.6% (active)
CC1CCC2CCCCC2N1C(=O)c1cc([N+](=O)[O-])cc([N+](=O)[O-])c1 (stereo not given)	42.8% (active)
Cc1ccc(-c2nn(C(C)(C)C)c3ncnc(N)c23)cc1	65.7% (active)
CC(=NCc1ccc2c(c1)OCO2)C1=C(O)c2ccccc2C1=O	67.6% (active)
N/C(=N\OC(=O)Nc1ccc(Cl)c(Cl)c1)c1ncc(C(F)(F)F)cc1Cl	71.8% (active)
COc1ccc(C(=O)Nc2ccccc2C(=O)N/N=C/c2ccccc2OC)cc1	72% (active)
Cc1nn(CC(=O)Nc2nc3ccccc3s2)c(C)c1[N+](=O)[O-]	54% (active)
Oc1c(Cl)cc(Cl)c(Cl)c1Cc1c(O)c(Cl)cc(Cl)c1Cl	95.3% (active)
c1ccc(-c2nnc3n2NC(c2ccc4c(c2)OCO4)S3)cc1 (stereo not given)	43.8% (active)
O=c1c(-c2ccc3c(c2)OCCO3)c(C(F)(F)F)oc2cc(O)cc(O)c12	63.5% (active)
COc1cc(/C=N/Nc2nc3ccccc3s2)ccc1O	33.5% (inactive)
